# Assay outcomes deposited in PubChem by several laboratories.
# Sampled rows, rich in hits. Any-hit rate of the full collection: about 1.4%.
# EP2 antag: EP2 receptor (human) inhibition; P43116; C6 glioma cells expressing human EP2, cAMP TR-FRET; cells stimulated with saturating PGE2; inhibition, % at 25 µM; 260,000 tested, 0.52% active;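 active means percent inhibition above 40 after rounding to a whole number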;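 further: rat C6 glioma host cells with rolipram phosphodiesterase inhibitor present; the protocol text gives 20 µM as final concentration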
# Target sequence (P43116 whole entry, looked up): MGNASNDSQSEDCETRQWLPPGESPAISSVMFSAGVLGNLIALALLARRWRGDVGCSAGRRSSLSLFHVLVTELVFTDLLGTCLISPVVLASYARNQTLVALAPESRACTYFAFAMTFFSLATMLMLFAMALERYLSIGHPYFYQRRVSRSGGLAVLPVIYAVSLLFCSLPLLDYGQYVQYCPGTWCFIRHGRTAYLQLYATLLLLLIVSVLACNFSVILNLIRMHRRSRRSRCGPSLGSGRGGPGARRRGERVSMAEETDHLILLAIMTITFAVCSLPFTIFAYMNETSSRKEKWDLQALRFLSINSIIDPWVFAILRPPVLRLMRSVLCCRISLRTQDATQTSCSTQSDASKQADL
# Furin inhibitor: blocks human furin protease activity | P09958 | inhibition, % at 20 µM or 30 µM | purified furin, fluorogenic substrate cleavage | 220,000 tested, 0.061% active | AID 463115; in the data active means inhibition above about 25%
# HSV replic up: HSV replication enhancement. maximum fold increase. HSV replication augmentation in cells, fold increase. AID 1956. 220,000 tested, 0.005% active; in the data active means maximum fold increase above about 1.5; tested in PC3 cells
# EP2 mod: modulators of human EP2 prostaglandin E2 receptor | P43116 | EP2-expressing cells, cAMP HTRF FRET, PGE2 co-stimulation | induction, % at 25 µM | 260,000 tested, 0.83% active;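 active means compounds whose cAMP rise, as percent of the full-agonist control response, exceeds 60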;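 further: rat C6 glioma line stably carrying human EP2 under a CMV promoter; the protocol text gives 20 µM as final concentration; 100% = response of wells given 1 µM PGE2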
# Pf gametocyte: kills late stage P. falciparum gametocytes; inhibition, % at 10.9 µM; 150,000 tested, 0.065% active; P. falciparum stage V gametocytes, ATP luminescence, 24 h;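 active means inhibition above the mean plus 3 SD of compounds within the control limits, set per campaign, cut at about 38% in these data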;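 further: 0% = DMSO wells and 100% = medium only without gametocytes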
# EP2 cAMP induct: EP2 receptor cAMP induction, counter-screens negative; C6 glioma EP2 cells, cAMP HTRF induction; plus low (about EC15) PGE2 agonist; 1,300 tested, 47% active; calls only at 20 µM (by protocol); shares compounds with EP2 mod;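 active means cAMP induction above 50% in the main assay while under 30% in all four parallel counter assays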;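 further: rat C6 glioma cells stably expressing human EP2 receptor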
# Starred values were filed as active, the others as inactive; i = inactive; . = no result given; + = active, no number; ! = repeats disagree.
SMILES,EP2 antag,Furin inhibitor,HSV replic up,EP2 mod,Pf gametocyte,EP2 cAMP induct
COc1ccc(Cn2nnnc2C(c2cc3cccc(C)c3[nH]c2=O)N2CCCCC2)cc1 (centres undefined),10,.,.,-25,.,.
Cc1ccc(S(=O)(=O)N(CC(=O)N=Nc2c(O)[nH]c3ccccc23)c2ccc(C)c(C)c2)cc1,10,-17,i,67*,8,+
COc1cc(C2c3c(oc4ccccc4c3=O)C(=O)N2Cc2ccco2)ccc1O (centres undefined),-6,-23,i,9,.,.
C=CCc1cc(C=O)cc(OCC)c1OCc1ccc(Cl)cc1,6,-3,i,87*,-15,+
COC(=O)c1sccc1NC(=O)c1cc2c(s1)CCCC2,.,3,.,54,.,i
COc1ccc(CC(NC(C)=O)C(=O)NC2CCN(c3nc(C)cc(C)c3C#N)CC2)cc1OC (centres undefined),10,-30,i,10,7,.
CN(Cc1cccs1)c1nc(-c2cccnc2)nc2ccccc12,4,-17,i,74*,-2,+
COC(=O)c1sccc1NC(=O)c1ccccc1,0,-12,i,-24,-6,.
COc1ccc(OCC(=O)NC(=S)Nc2ccc3c4c(cccc24)CC3)cc1,18,-10,i,68*,-4,i
CCOC(=O)c1c(C2COc3ccccc3O2)csc1N (centres undefined),8,-12,i,70*,.,+
O=C(/C=C/c1ccco1)N(Cc1cccc(Cl)c1)C1CCS(=O)(=O)C1 (centres undefined),4,-16,i,29,2,.
COc1ccc(CSC2=C(C#N)C(=O)NC3(CCCCC3)S2)cc1,37,.,.,54,.,i
Cc1nc2ccccn2c1C(=O)CSc1ccc(Cl)cc1Cl,10,-13,i,70*,10,i
Cc1nnc(NC(=O)C2CCCO2)s1 (centres undefined),9,-18,i,-15,.,.
COc1cc2ccccc2cc1C(=O)NC(=S)Nc1cccc(C(=O)O)c1,3,-20,i,95*,35,+
COc1ccc(C2=NN(C(=O)c3cccs3)C(c3ccccc3O)C2)cc1 (centres undefined),7,-26,i,71*,.,+
COc1ccc(C(=O)c2ccccc2)c(O)c1,3,-18,i,41,18,+
O=C(c1cccc(Cl)c1)N1CCN(C2CCCCC2)CC1,8,.,.,8,-24,.
C[C@@H]1CC[C@@]2(OC1)O[C@H]1CC3C4CC[C@H]5C[C@@H](O)CC[C@]5(C)C4CC[C@]3(C)[C@H]1[C@@H]2C (some centres undefined),12,.,.,9,.,.
Cc1ccc(C(C)C)c(OCc2ccc(-c3nnco3)cc2)c1,16,-31,i,66*,-25,i
Cc1cccnc1N(C(=O)Nc1ccccc1)C1=NCC(C)(C)S1,9,-7,i,86*,.,+
Cn1c(=O)[nH]c(=O)c2c1nc(CN1CCN(c3cccc(Cl)c3)CC1)n2Cc1ccccc1Cl,6,-18,i,69*,.,i
COC(=O)c1sccc1NC(=O)c1cccc(OC)c1,14,-20,i,67*,-6,i
Cc1ccc(NC2=C/C(=N/S(=O)(=O)c3cccs3)c3ccccc3C2=O)cc1C,7,-14,.,4,7,.
CCc1oc2ccccc2c1C(=O)c1cc(Br)c(O)c(Br)c1,10,-2,i,68*!,.,i
SMILES,EP2 antag,Furin inhibitor,HSV replic up,EP2 mod,Pf gametocyte,EP2 cAMP induct
COc1ccc2c(c1)c(=O)c(Br)c(C)n2Cc1ccccc1,-1,-19,i,68*,.,+
COc1ccc(C(C#N)Nc2ccccc2OC)cc1 (centres undefined),0,-29,i,6,4,.
Cc1cccc(C)c1NC(=O)c1c(-c2ccccc2)noc1C,8,-31,i,6,.,.
Cc1ccnc(NS(=O)(=O)c2cccs2)c1,8,-28,i,83*,.,i
Cc1cccc(NC(=S)NCCc2ccccn2)c1,9,-16,i,2,-11,.
O=C(OCc1ccccc1Cl)c1ccccc1C(=O)c1ccccc1,4,-2,i,82*,14,+
COc1ccc(/C=C(\C#N)C(N)=O)cc1OC,12,.,.,76*,.,i
CC1(C)CN=C(N(C(=O)Nc2ccccc2)c2ccccc2F)S1,5,-24,i,43,4,.
c1ccc(Cc2nnc(Sc3ccccc3)c3ccccc23)cc1,27,-25,i,69*,.,i
O=C(O)COc1ccc2occ(C(=O)c3ccccc3)c2c1,6,-14,i,66*,.,+
Cc1cc(C)c(C#N)c(Oc2ccccc2Br)n1,10,-31,i,70*,22,i
CC1CCN(c2ccccc2NC(=O)c2ccc(F)cc2)CC1,2,-10,i,75*,19,i
C=CCOc1c(Br)cc(/C=N/n2c(CC)n[nH]c2=S)cc1Br,4,-19,i,75*,8,+
O=C(CN1CCOCC1)Nc1cccc(Br)c1,10,-13,i,7,15,.
COC(=O)c1[nH]c2ccccc2c1NC(=O)CN1CCN(C(=O)c2ccco2)CC1,17,-12,i,-2,.,.
COc1ccc(C2CC(C(F)(F)F)n3ncc(C(=O)O)c3N2)cc1OC (centres undefined),13,-23,i,2,11,.
O=C(NCc1ccc(Cl)c(Cl)c1)C1CCCC1,.,.,.,.,-7,.
COc1ccc(C(=O)NCC(=O)n2nc(C)cc2C)cc1OC,8,-12,i,66*,.,i
Cc1nnc(SCC(=O)Nc2cccc(S(=O)(=O)NC3=NCCCCC3)c2)n1Cc1ccccc1,12,-18,i,7,.,.
COc1cccc(C(=O)NC(=S)Nc2ccc(NC(=O)c3ccco3)c(OC)c2)c1,7,.,.,2,.,.
CCCSc1nc2c(c(=O)[nH]c(=O)n2C)n1C/C=C(/C)Cl,12,.,.,59,.,.
O=C(NCCC1=CCCCC1)c1cccc2c1C(=O)N(C1CCCCC1)C2,2,-33,i,85*,8,+
CCOC(=O)C1CCN(c2c(C(=O)c3ccccc3)cnc3ccc(Cl)cc23)CC1,9,-12,i,81*,.,+
COc1cccc(N2CCN(CC(=O)Nc3ccc(SC(F)F)cc3)CC2)c1,11,-14,i,-7,-14,.
C=CCc1cc(C=O)cc(OC)c1OCc1ccc(Cl)cc1,2,-9,i,83*,6,+
O=c1c(Cl)c2oc3ccc(Cl)cc3nc-2c2ccccc12,18,.,.,-27,.,.
CC(C)c1nc(SCc2c(F)cccc2Cl)c2c(=O)n(C)c(=O)n(C)c2n1,11,-20,i,80*,.,+
Cc1cc(C)c(S(=O)(=O)N(C2=NCCS2)S(=O)(=O)c2c(C)cc(C)cc2C)c(C)c1,16,-9,i,71*,-5,i
COC(=O)c1ccccc1NC(=O)COc1ccccc1,8,-11,i,27,-25,.
